Source: PubChem BioAssay (National Center for Advancing Translational Sciences (NCATS))
Sampled rows, rich in hits. Any-hit rate of the full collection: about 8.9%.
ALOX12 inhib = qHTS Assay for Inhibitors of 12-hLO (12-human lipoxygenase); Polyunsaturated fatty acid lipoxygenase ALOX12 (Homo sapiens), P18054; purified 12-hLO, xylenol orange hydroperoxide absorbance; Potency, µM (doses to about 57.1 µM), for the others: at the top dose activity change, negative = inhibition, actives largely listed as inhibitors; hit rate 0.12% among 150,000; AID 1452, 2008; further: potency means the concentration at half of the fitted maximal effect; nearly all actives have a fitted effect of over 55% in size
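Xylenol orange chromogenic assay: hydroperoxide from 12hLO oxidises Fe(II), giving red-shifted Fe(III)-XO absorbance. Conditions: 150 nM enzyme, 40 uM arachidonic acid, 25 mM Hepes pH 7.0, 0.01% Triton X-100, 30 min, room temperature.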
NPSR antagonist = qHTS Assay for Antagonists of the Neuropeptide S Receptor: cAMP Signal Transduction; Q6W5P4; hit rate 1% among 220,000; CHO-NPSR cells, cAMP TR-FRET, antagonist mode; Potency, µM (top dose mostly 38.3 µM), for inactives: at the highest dose activity change, negative = inhibition, usual class: inhibitors; further: potency means the concentration at half of the fitted maximal effect; nearly all actives have a fitted effect of over 50% in size
IMPase Li cell = qHTS Assay for Identifying the Cell-Membrane Permeable IMPase Inhibitors: Potentiation with Lithium | hit rate 0.35% among 210,000 | CHO-M1 cells, IP1 TR-FRET (IP-One), carbachol + lithium | Potency, µM (titrated, usually from 59.4 µM), without a hit: at the highest dose activity, negative = IMPase inhibition, most hits filed as inhibitors | AID 1457, 2008;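 further: IP1 builds up when IMPase is blocked and the TR-FRET signal falls; potency means the concentration at half of the fitted maximal effect; plate controls were basal vehicle for no effect and high inhibitor control for full effect; nearly all actives have a fitted effect of over 50% in size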
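IP1 accumulation measured by competitive TR-FRET in lysed CHO-M1 cells after 30 min compound exposure at 37C, with a small lithium addition to potentiate weak responses. Hill-equation AC50 from ratio and donor-channel data.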
ALDH1A1 block = qHTS Assay for Inhibitors of Aldehyde Dehydrogenase 1 (ALDH1A1). Purified ALDH1A1, NADH fluorescence, propionaldehyde substrate. Potency, µM (titrated, usually from 75.3 µM), inactives show top-dose activity, negative = inhibition, actives largely listed as inhibitors. Aldehyde dehydrogenase 1A1 (Homo sapiens), P00352. hit rate 7.3% among 220,000; active means well fitted inhibition curve with a large enough effect, not every such curve was filed as active; inconclusive means small, poorly fitted or top-dose-only effect, or another doubt; inactive means no such curve, though single readings can be large or run the other way;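 further: potency means the concentration at half of the fitted maximal effect; plate controls were no enzyme wells and a reference inhibitor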
HPGD block = qHTS Assay for Inhibitors of HPGD (15-Hydroxyprostaglandin Dehydrogenase); 15-hydroxyprostaglandin dehydrogenase [NAD(+)] (Homo sapiens), P15428; purified HPGD, NADH fluorescence kinetic, PGE2 substrate; Potency, µM, for the others: top-dose activity change, negative = inhibition, hits mostly inhibitors; hit rate 4.3% among 150,000; AID 894, 2007; active means well fitted inhibition curve with a large enough effect, not every such curve was filed as active; inconclusive means small, poorly fitted or top-dose-only effect, or another doubt; inactive means no such curve, though single readings can be large or run the other way; further: potency means the concentration at half of the fitted maximal effect
Target sequence (P15428 whole entry, looked up): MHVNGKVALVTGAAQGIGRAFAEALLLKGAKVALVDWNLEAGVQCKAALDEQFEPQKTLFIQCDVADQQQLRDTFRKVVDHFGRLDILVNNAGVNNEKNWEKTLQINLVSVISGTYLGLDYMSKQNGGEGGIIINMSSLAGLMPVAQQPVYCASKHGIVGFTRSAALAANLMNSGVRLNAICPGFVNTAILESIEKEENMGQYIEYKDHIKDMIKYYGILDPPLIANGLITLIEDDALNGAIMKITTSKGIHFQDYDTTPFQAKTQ
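20 nM HPGD preincubated 15 min at room temperature with compound in 50 mM Tris-HCl pH 8, 0.01% Tween 20. Started with 1 mM NAD+ and 30 uM prostaglandin E2; NADH fluorescence (360/450 nm) read 5 times over 30-s intervals, last minus first.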
IMPase inh = qHTS Assay for Identifying the Cell-Membrane Permeable IMPase Inhibitors; CHO-M1 cells, IP1 accumulation, HTRF TR-FRET ratio; inhibition (IP1 accumulation), % at 46.1 µM; AID 901, 2007; Inositol monophosphatase 1 (Rattus norvegicus), P97697; 120,000 tested, under 10 active; active means well fitted curve in the direction sought with a large enough effect in the signal ratio, not every such curve was filed as active; inconclusive means small, poorly fitted or top-dose-only effect, or a change in a side signal; inactive means no such curve, though single readings can be large or run the other way; the % refers to the signal ratio;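 further: cells stimulated with carbachol in lithium chloride buffer; plate controls were DMSO basal wells for no effect and reference inhibitor wells for full effect; higher means more IMPase inhibition seen as more IP1 and lower FRET ratio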
Target sequence (P97697 whole entry, looked up): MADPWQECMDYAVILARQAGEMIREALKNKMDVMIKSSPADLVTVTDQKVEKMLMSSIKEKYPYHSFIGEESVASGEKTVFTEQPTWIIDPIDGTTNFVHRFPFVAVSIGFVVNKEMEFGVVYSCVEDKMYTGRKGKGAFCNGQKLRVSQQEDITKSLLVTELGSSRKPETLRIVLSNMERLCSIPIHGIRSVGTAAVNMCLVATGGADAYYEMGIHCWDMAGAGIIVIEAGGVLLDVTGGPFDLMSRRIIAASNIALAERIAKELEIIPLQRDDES
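The IP-One HTRF competitive assay in carbachol-stimulated CHO-M1 cells quantifies cellular IP1. Compounds spanned up to 46 uM final, and activity is expressed as AC50 from concentration-response fits of the ratio and donor data.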
* marks the source's active call; other numbers are inactive results; ? = inconclusive; . = not tested or not shown; [ ] = dose if it differs, or a comment. Unless noted, the call rests on the fitted dose curve; in most records, active means well fitted curve in the direction sought with a large enough effect; inconclusive means small, poorly fitted or top-dose-only effect, or another doubt; inactive means no such curve, though single readings can be large; an effect the other way counts as inactive or inconclusive. Unless noted, on the % scale 0 is the no-effect control and ±100 the full control effect.

SMILES	ALOX12 inhib	NPSR antagonist	IMPase Li cell	ALDH1A1 block	HPGD block	IMPase inh
Cc1ccc(NCC(=O)N/N=C/c2cc3ccccc3nc2Cl)cc1	-24%	-12%[46.1 µM]	9%[38.3 µM]	10µM*	-14%	?
C=CCn1c(SCC(=O)c2cccs2)nc2sc(C)c(C)c2c1=O	0%	-20%[46.1 µM]	17%	8%	-18%	12
O=C(Cc1ccsc1)N1CCc2c([nH]c3ccccc23)C1c1ccccn1 (stereo not drawn)	.	17%	9%	-15%	.	.
Cc1[nH][nH]c(=O)c1C(c1c(C)[nH][nH]c1=O)c1cn(Cc2ccccc2Cl)c2ccccc12	-2%	12%	9%	0.45µM*	-10%	.
COc1ccc(NC(=S)NC(NC(=O)c2cccc(Cl)c2)C(Cl)(Cl)Cl)c([N+](=O)[O-])c1 (stereo not drawn)	-17%	10µM*	11%	18µM*	-12%	16
Cc1csc(N/N=C/c2ccc(O)c([N+](=O)[O-])c2)n1	?	10µM*	31%[38.3 µM]	?	?	13
O=c1c2c3c(sc2ncn1Cc1ccc(F)cc1)CCC3	-6%	-18%[46.1 µM]	41%[38.3 µM]	-2%	-6%	-1
C=CCn1c(=S)[nH]c2sc3c(c2c1=O)CCC3	?	-12%	0%	11µM*	32µM*	-11
O=C(CCNc1ccc(F)cc1)c1ccco1	7%	14%[46.1 µM]	22%[38.3 µM]	1.4µM*	-2%	-2
C=CCCCCCCCCC(=O)O	-1%[0.00818 µM]	.	4%	2%	-9%	.
O=C(/C=C/c1c[nH]c2ccccc12)c1ccccc1	-7%	-19%	12%	3.2µM*	16µM*	.
COc1cc(NC(=O)c2cc(C(C)C)on2)c(OC)cc1Cl	6%	?	32%[38.3 µM]	7.9µM*	?	-1
O=C(Cc1ccc(Br)cc1)N1CCN(c2ccccc2)CC1	-8%	7%[46.1 µM]	28%[38.3 µM]	?	4%	15
O=C(NC(NC(=S)Nc1ccccc1C(=O)O)C(Cl)(Cl)Cl)c1cccc([N+](=O)[O-])c1 (stereo not drawn)	-13%	0%[46.1 µM]	2%[38.3 µM]	?	-24%	-3
O=C(C(=O)N1CCc2ccccc2C1)c1cn(CC(=O)N2CCOCC2)c2ccccc12	2%	-16%[46.1 µM]	-7%	-5%	-13%	6
NC(=O)C1CCN(c2nnnn2-c2ccccc2)CC1	1%	?	24%[38.3 µM]	?	-7%	-1
Cc1ccc(C(=O)N/N=C/c2ccc(N3CCOCC3)cc2)c(C)c1	.	-4%	6%	-14%	.	.
O=C(O)c1ccc(-n2c(-c3ccc(Br)cc3)n[nH]c2=S)cc1	4%	-2%[46.1 µM]	0%[38.3 µM]	28µM*	?	3
CCOC(=O)C1=C(C)N(c2ccccc2)C(=O)/C1=C\c1ccc(O)c(OC)c1	.	-31%	.	.	.	.
Cc1cc(S(=O)(=O)N2CCN(Cc3ccc4c(c3)OCO4)CC2)cc(C)c1N1CCCC1=O	2%	-2%	9%	-9%	2%	-1
CNC(=O)[C@@]1(C)C=C[C@@H](Cc2ccccc2)N1C(C)=O	2%	.	-10%	-6%	-14%	.
Cc1ccc(S(=O)(=O)N2CCCC(c3nc(-c4ccc(C)o4)no3)C2)cc1 (stereo not drawn)	-12%	-18%[46.1 µM]	28%[38.3 µM]	?	-23%	4
COc1cccc(NC(=S)N(CCCN2CCC(C)CC2)Cc2cccs2)c1	.	-14%	11%	-3%	.	.
Cc1ccc(O)c(-c2cc(C(=O)Nc3ccc(S(=O)(=O)N4CC(C)OC(C)C4)cc3)[nH]n2)c1 (stereo not drawn)	-2%	-8%[46.1 µM]	3%	3%	13µM*	11
Cc1ccc(S(=O)(=O)CCSc2nc(C)cc(C(F)(F)F)c2C#N)cc1	1%	-22%	11%	0.35µM*	-27%	-8
Cc1ccc(NCCC(=O)c2cccs2)cc1	.	-7%	4%	0.89µM*	.	.
COc1ccc(OCCC(=O)N2CCCCC2)cc1	-2%	0%[46.1 µM]	23%[38.3 µM]	1%	16µM*	7
